# Bioassay records deposited in PubChem BioAssay by several laboratories.
# H9c2 protect – myocardial damage modulation in H9c2 cells | H9c2 cardiomyocytes, H2O2 injury protection, ATPLite, 2 h | 0.63% of 360,000 active | protection from H2O2 cell death, % at 20 µM;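 active = compounds giving at least 50% protection of heart cells from peroxide-induced death in the single-dose screen, raw or plate-pattern-corrected value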;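 note: 0% = DMSO wells with peroxide and 100% = DMSO wells without peroxide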
# MIN6 prolif – inducers of beta-cell replication in MIN6 cells; MIN6 cells proliferation, ATPlite luminescence, 48 h; cells starved in 0.2% serum; 100% = growth in 10% serum; 0.29% of 330,000 active; proliferation, % at 10 µM;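 active = compounds whose signal lies at least 3.5 SD above the mean of all wells on their plate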;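 note: 0% = DMSO-treated cells in low-serum medium and 100% = 10% serum control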
# m-calpain inh – blocks pig calpain II enzyme activity | purified calpain II, fluorogenic peptide substrate, 30 min | inhibition, % at 16 µM | 0.37% of 220,000 active | AID 1236;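 active = inhibition above about 50%, limit read from the data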
# TAG inh – inhibitors of triacylglycerol accumulation; 0.66% of 230,000 active; H9c2 cells, Nile Red lipid (TAG) fluorescence; cells loaded with 200 µM oleic acid; inhibition, % at 12.5 µM;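 active = pattern-corrected inhibition of lipid staining of at least 50% with the nuclear-stain viability signal not falling by more than 50%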;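 note: 0% = DMSO wells and 100% = triacsin C control wells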
# FAS TE block – FAS thioesterase (human) inhibition | P49327 | recombinant FAS-TE, OMFH fluorogenic substrate, fluorescence endpoint | inhibition, % at 15 µM | 0.67% of 360,000 active;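 active = compounds whose normalised, plate-corrected inhibition of enzyme fluorescence in the single-dose primary screen is 50% or more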;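 note: 0% = DMSO with enzyme and 100% = substrate without enzyme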
# aDG glyco up – increases alpha dystroglycan glycosylation | Pro5-aDG cells, alpha-DG glycosylation AlphaScreen (IIH6); 0% Pro5, 100% B10-LARGE cell signal | activation, % at 10 µM | 0.22% of 360,000 active;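 active = activation of at least 8% versus controls, or a plate z-score of at least 8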;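 note: Pro5 are CHO cells carrying HIG-tagged alpha-DG that lacks glycosylation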
# Active calls of the source: *; nt = not tested or not shown. In the library only some 2.3% were active in any assay of this set; here they are far more common.
SMILES,H9c2 protect,MIN6 prolif,m-calpain inh,TAG inh,FAS TE block,aDG glyco up
COc1ccc(-c2nc(N/N=C(\C)c3ccc(O)cc3)c3ccccc3n2)cc1,2,-6,2,55*,22,0
O=c1oc(-c2ccco2)nc2c1cnn2-c1ccccc1,51*,0,-14,18,0,1
O=C(Nc1cccc([N+](=O)[O-])c1)c1cccc(C(=O)Nc2cccc([N+](=O)[O-])c2)c1,-2,-1,56*,nt,-4,0
Cc1ccc(C(=O)Nc2nc(-c3ccccn3)cs2)cc1S(=O)(=O)N1CCOCC1,73*,-6,nt,-31,20,2
N/C(=N/OC(=O)c1ccccc1Cl)c1ncc([N+](=O)[O-])s1,-13,-4,-39,46,-7,1
CC(=O)N1CCc2cc(S(=O)(=O)N3CCc4ccccc43)ccc21,-12,-3,nt,-27,10,0
O=C(c1ccccc1)n1c(=O)cc[nH]c1=O,-3,1,nt,-9,-10,0
CC(=O)Nc1ccc(S(=O)(=O)N(Cc2ccco2)Cc2cc3ccccc3[nH]c2=O)cc1,58*,-3,nt,nt,-2,0
CC(=O)Nc1nc(COc2ccccc2)cs1,-8,-2,-13,nt,-6,0
COc1nc(N/N=C/c2cc3c(cc2Br)OCO3)nc(N2CCOCC2)n1,54*,7,-10,3,1,0
O=C(COC(=O)c1ccc([N+](=O)[O-])o1)Nc1ccc(N2CCOCC2)cc1,52*,-4,nt,4,2,0
Cc1ccc2[nH]c(=O)c(CN(CC3CCCO3)S(=O)(=O)c3c(C)ccc4nsnc34)cc2c1 (centres undefined),34,-4,16,nt,-4,0
COCCNC(=O)C(=O)c1c(-c2ccccc2)[nH]c2ccccc12,7,-3,-15,6,-3,0
CC(C)[C@H](NC(=O)OC(C)(C)C)c1cc(C(=O)NCCc2c[nH]c3ccccc23)c(N)s1,nt,nt,nt,nt,nt,0
CCOc1cc(N2CCOCC2)c(OCC)cc1NC(=O)c1ccccc1,1,0,-6,2,-1,0
O=C(CCS(=O)(=O)c1ccccc1)Nc1nc(-c2ccccn2)cs1,51*,-6,nt,10,-4,1
O=C(N/N=C/c1cccc2cccnc12)c1ccccc1O,5,-6,4,65*,13,0
O=C(NNC(=O)c1cccnc1SCc1cccc([N+](=O)[O-])c1)c1ccccn1,83*,0,-53,nt,11,2
N#C/C(=C\c1cccn1S(=O)(=O)c1ccccc1)S(=O)(=O)c1ccc(F)cc1,-10,nt,nt,-24,10,0
Cc1cc(/C=N/n2cnnc2)c(C)n1-c1ccc(OCc2ccccc2F)cc1,-14,-4,-1,nt,-4,5.9*
CCCn1c(=O)c(C(=O)NCCc2ccc(Cl)cc2)c(O)c2ccccc21,54*,-4,nt,nt,25,0
C=CCNC(=S)N/N=C/c1ccc(C)c([N+](=O)[O-])c1,2,nt,52*,nt,9,0
Oc1ccccc1-c1nc(NCC2CCCO2)c2ccccc2n1 (centres undefined),-10,-2,-27,16,24,0
CCOC(=O)C1=C(CC)Nc2ccccc2N=C1NC(=O)c1oc2ccccc2c1C,32,-6,-26,27,34,0
O=C(c1ccc(COc2ccc(Cl)cc2)cc1)N1CCCCC1,-8,-3,58*,nt,21,0
SMILES,H9c2 protect,MIN6 prolif,m-calpain inh,TAG inh,FAS TE block,aDG glyco up
O=c1[nH]nc(CNc2ccc(C(F)(F)F)cc2)c2ccccc12,69*,1,2,nt,18,2
COc1ccccc1NC(=O)/C=C\C(=O)O,0,-2,77*,nt,-13,0
CN(C)C1=NCCN1CCc1ccccc1,-1,0,nt,-9,-7,0
COCCNC(=O)C1(C)CCCN(Cc2c(C)nn(-c3ccccc3)c2C)C1 (centres undefined),-1,nt,nt,10,-8,0
COc1ccc(OCc2nn3c(-c4ccco4)nnc3s2)cc1,40,-1,-12,-4,-4,1
CCOc1ccc2nc(S(=O)(=O)NC(=O)C3(C)CCN3C(=O)CCc3cccs3)sc2c1 (centres undefined),6,nt,nt,9,-3,0
COc1ccc(CN2CCNC(=O)C2CC(=O)N(C)Cc2ccon2)c(F)c1 (centres undefined),-2,-1,nt,8,-9,0
Cc1cc(C)c2ccc(NN)nc2c1O,79*,-4,21,0,-2,0
O=C(C(=O)N(Cc1ccccc1)Cc1ccccc1)c1c(-c2ccccc2)[nH]c2ccccc12,86*,nt,nt,-1,27,0
O=C(CCNc1ccccc1)c1cccc([N+](=O)[O-])c1,-6,-6,51*,nt,23,0
CCOC(=O)C(C)N1C(=O)S/C(=C/c2ccc3c(c2)n(C)c(=O)n3C)C1=O (centres undefined),11,-2,-11,nt,3,0
O/N=C(\c1ccc(Cl)cc1)c1cc2ccccc2o1,-18,-3,65*,nt,-7,0
O=C(CCc1nc2ccccc2c(=O)[nH]1)Nc1cc(Cl)ccc1N1CCCC1,38,-2,nt,9,-2,0
CC(C)(C)c1nc2scc(-c3ccc(Cl)cc3)c2c(=O)o1,0,0,11,-111,-2,0
CCOc1ccc(-n2c(C)c(C(C)=O)c3cc(OC(C)=O)ccc32)cc1,50*,-1,nt,nt,6,0
CC(C)c1ccc(NC(=O)Nc2nnc([C@H]3C[C@H](O)[C@@H](CO)O3)s2)cc1,0,nt,nt,-7,-10,0
C=CCN1C(=O)c2ccc(C(=O)N3CCN(S(=O)(=O)c4ccc(C(C)C)cc4)CC3)cc2C1=O,-5,5,nt,0,24,0
COc1ccc(C(=O)Nc2nc3ccccc3[nH]2)cc1OC,-4,-2,-10,nt,-9,0
CSc1nc2ncc3c(n2n1)CC1c2ccccc2CCN1C3=O (centres undefined),59*,2,-170,11,2,0
